From PubChem BioAssay
Calls of active or inactive are those of the source. Unless noted, how the calls were made is not given here.

Tests used:
[1] = system: XIP peptide (Xip251-270) binding; experiment: XIP fragment 251-270 binding compounds – biochemical, small-molecule microarray, fluorescence 635/667 nm, 0.1 µg/mL protein, primary screen (AID 1182); details: fluorescent protein binding, 635 nm, higher = more signal, called active from +8 up or from −8 down
[2] = system: XIP peptide (Xip251-270); experiment: compounds binding XIP fragment 251-270 – biochemical, small-molecule microarray, fluorescence 635/667 nm, 0.5 µg/mL protein, primary screen (AID 1183); details: fluorescence 635 nm, higher = more signal
[3] = blood-stage malaria parasite viability loss – strain 3D7, DAPI fluorescence, 100 nL, primary screen (AID 1184);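 further: parasites grown inside human red blood cells in medium with human serum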; details: P. falciparum 3D7 growth, 3 d, higher = more signal
[4] = target: Homeobox protein Hox-A13 (Mus musculus) (UniProt Q62424); experiment: disruptors of Hoxa13 oligonucleotide interaction – biochemical, fluorescence polarization, labeled oligonucleotide, primary screen (AID 1185); details: Hoxa13:DNA binding, 15 min, higher = more signal, called active from +8 up or from −8 down
Chain of Homeobox protein Hox-A13 (Mus musculus) (Q62424 whole entry, looked up): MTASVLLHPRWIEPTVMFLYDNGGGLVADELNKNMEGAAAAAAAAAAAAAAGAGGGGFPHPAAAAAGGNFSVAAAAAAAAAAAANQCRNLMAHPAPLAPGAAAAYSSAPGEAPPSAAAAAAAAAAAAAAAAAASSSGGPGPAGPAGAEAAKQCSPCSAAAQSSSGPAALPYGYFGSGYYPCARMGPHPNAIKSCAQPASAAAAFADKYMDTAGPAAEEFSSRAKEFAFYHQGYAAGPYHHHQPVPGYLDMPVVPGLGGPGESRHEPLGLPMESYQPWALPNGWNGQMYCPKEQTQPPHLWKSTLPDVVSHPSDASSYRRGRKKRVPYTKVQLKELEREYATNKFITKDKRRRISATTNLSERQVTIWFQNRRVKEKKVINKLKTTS

[5] = blockers of DNA damage checkpoint Chk1 activation – imaging, HeLa, hydroxyurea, phospho-Chk1 antibody, percent positive cells, primary screen (AID 1186); details: hydroxyurea-induced phospho-Chk1 immunofluorescence imaging, higher = more signal
[6] = blockers of DNA damage checkpoint Chk1 activation – imaging, HeLa, hydroxyurea, phospho-Chk1 nuclear intensity, primary screen (AID 1187); details: hydroxyurea-induced phospho-Chk1 immunofluorescence imaging, higher = more signal

[N-]=[N+]=Nc1ccccc1C[C@@]1(C(=O)NCCN2CCOCC2)N=C(c2ccc(OCCCO)cc2)O[C@@H]1c1ccccc1N=[N+]=[N-]
composite z-score [1]: 0.361 (inactive)
composite z-score [2]: 0.846
z-score [3]: -2.49
z-score [4]: -5.26 (inactive)
z-score [5]: -0.303 (inactive)
z-score [6]: -0.523 (inactive)

O=C1O[C@@H](c2ccccc2)[C@@H](c2ccccc2)N2[C@@H](c3ccc(O)cc3)[C@]3(C(=O)Nc4ccc(C#CCCO)cc43)[C@@H](C(=O)N3CCN(c4ncccn4)CC3)[C@H]12
composite z-score [1]: 0.678 (inactive)
composite z-score [2]: 0.731
z-score [3]: -2.11
z-score [4]: -2.41 (inactive)
z-score [5]: -0.193 (inactive)
z-score [6]: 0.058 (inactive)

CN1C2C=C(CCCO)C(C3C(=O)N(C(N)=O)C(=O)C32)C1C1CC1 (centres undefined)
composite z-score [1]: 0.379 (inactive)
composite z-score [2]: -0.0081
z-score [3]: 1.89
z-score [4]: -7.09 (inactive)
z-score [5]: -0.25 (inactive)
z-score [6]: 0.161 (inactive)

COCC(=C=CC[C@H](O)c1ccc(OCCO)cc1)CCO
composite z-score [1]: 0.407 (inactive)
composite z-score [2]: -0.252
z-score [3]: -2.93
z-score [4]: -3.28 (inactive)
z-score [5]: -0.638 (inactive)
z-score [6]: -0.571 (inactive)

CC(C)C(O)C1C=CC2C(=O)N(c3ccccc3)C(=O)C2N1Nc1ccccc1 (centres undefined)
composite z-score [1]: 1.33 (inactive)
composite z-score [2]: 0.852
z-score [3]: -0.752
z-score [4]: -4.18 (inactive)
z-score [5]: 0.436 (inactive)
z-score [6]: 0.581 (inactive)

CC(C)[Si](C#CCCCC#N)(O[C@H](c1ccccc1)c1cn(Cc2ccccc2)nn1)C(C)C
composite z-score [1]: 0.206 (inactive)
composite z-score [2]: 0.391
z-score [3]: 0.559
z-score [4]: -1.61 (inactive)
z-score [5]: -0.727 (inactive)
z-score [6]: -0.29 (inactive)

Cc1ccc(S[C@]2(C(=O)NCCN3CCOCC3)CC(=O)N(Cc3ccccc3Cl)[C@@H]2c2ccc(CO)cc2I)cc1
composite z-score [1]: 0.676 (inactive)
composite z-score [2]: 0.433
z-score [3]: -0.244
z-score [4]: -2.18 (inactive)
z-score [5]: 0.0327 (inactive)
z-score [6]: 0.421 (inactive)

C=C(COC)/C(=C/C[C@H](OC(=O)c1ccncc1)c1ccc(CO)o1)c1cnc2ccccc2c1
composite z-score [1]: 1.02 (inactive)
composite z-score [2]: 0.447
z-score [3]: 0.834
z-score [4]: -5.63 (inactive)
z-score [5]: -0.429 (inactive)
z-score [6]: -0.442 (inactive)

CC(C)c1ccc(NN2C(C(O)c3ccc(C#N)cc3)C=CC3C(=O)N(c4ccccc4)C(=O)C32)cc1 (centres undefined)
composite z-score [1]: 0.105 (inactive)
composite z-score [2]: 0.752
z-score [3]: 0.109
z-score [4]: -2.79 (inactive)
z-score [5]: 0.879 (inactive)
z-score [6]: 0.815 (inactive)

CCCCNC(=O)c1ccc(C#CC(C)(C)C)c(OC(C)=O)c1
composite z-score [1]: 0.0374 (inactive)
composite z-score [2]: 0.222
z-score [3]: -1.74
z-score [4]: -5.71 (inactive)
z-score [5]: 0.13 (inactive)
z-score [6]: 0.411 (inactive)

COc1ccc([Si](C)(C)[C@H]2[C@H](CC(=O)N3CCC[C@H]3CO)O[C@@]3(C(=O)N(Cc4ccc(N5CCOC5=O)cc4)c4ccccc43)[C@@H]2C)cc1
composite z-score [1]: 0.214 (inactive)
composite z-score [2]: 0.719
z-score [3]: -0.738
z-score [4]: -3.99 (inactive)
z-score [5]: 0.222 (inactive)
z-score [6]: 0.0857 (inactive)

CN(C)c1ccc(C(O)C2C=CC3C(=O)NC(=O)C3N2Nc2ccccn2)cc1 (centres undefined)
composite z-score [1]: -0.181 (inactive)
composite z-score [2]: -0.0515
z-score [3]: 0.597
z-score [4]: -2.26 (inactive)
z-score [5]: 0.431 (inactive)
z-score [6]: 0.493 (inactive)

COCCOC(=O)N1C(=O)[C@@]2(c3cc(C#CCCO)ccc31)[C@H](C(=O)Nc1nc3ccccc3s1)[C@H]1C(=O)O[C@H](c3ccccc3)[C@H](c3ccccc3)N1[C@@H]2c1ccc(O)cc1
composite z-score [1]: 3.02 (inactive)
composite z-score [2]: 0.765
z-score [3]: -1.45
z-score [4]: -3.01 (inactive)
z-score [5]: -0.225 (inactive)
z-score [6]: -0.445 (inactive)

Oc1ccc2cc[n+](Cc3cc4c(cc3Br)OCO4)cc2c1
composite z-score [1]: 0.425 (inactive)
composite z-score [2]: 0.135
z-score [3]: 0.0298
z-score [4]: -8.63 (active)
z-score [5]: 0.12 (inactive)
z-score [6]: 0.225 (inactive)

C#Cc1cc2ccccc2oc1=O
composite z-score [1]: 0.151 (inactive)
composite z-score [2]: 0.35
z-score [3]: -0.744
z-score [4]: -1.51 (inactive)
z-score [5]: 0.318 (inactive)
z-score [6]: -0.6 (inactive)

COCCCNC(=O)[C@@]1(Sc2ccc(C)cc2)CC(=O)N(C2Cc3ccccc3C2)[C@@H]1c1ccc(CO)cc1
composite z-score [1]: 0.33 (inactive)
composite z-score [2]: 0.446
z-score [3]: -1.52
z-score [4]: -3.56 (inactive)
z-score [5]: -0.0691 (inactive)
z-score [6]: 0.0579 (inactive)

COC(=O)C(CC#Cc1ccc2c(c1)[C@]1(C(=O)N2)[C@H](c2ccc(O)cc2)N2[C@H](c3ccccc3)[C@H](c3ccccc3)OC(=O)[C@H]2[C@@H]1C(=O)NC[C@H](O)c1ccccc1)C(=O)OC
composite z-score [1]: 0.646 (inactive)
composite z-score [2]: 0.42
z-score [3]: 0.452
z-score [4]: -3 (inactive)
z-score [5]: -0.0427 (inactive)
z-score [6]: -0.171 (inactive)

N[C@@H](Cc1ccccc1)C(=O)NCc1cn(Cc2ccccc2)nn1
composite z-score [1]: -0.221 (inactive)
composite z-score [2]: -0.984
z-score [3]: -0.581
z-score [4]: -0.368 (inactive)
z-score [5]: -0.167 (inactive)
z-score [6]: 0.0852 (inactive)

CC(C)C(CO)N1C(=O)[C@@H]2[C@H]3C(=O)OCC=C[C@H]3OC23C=CCN(c2ccc(Cl)cc2)C(=O)[C@@H]13 (some centres undefined)
composite z-score [1]: 0.331 (inactive)
composite z-score [2]: -0.202
z-score [3]: -0.485
z-score [4]: -3.03 (inactive)
z-score [5]: -0.438 (inactive)
z-score [6]: -0.468 (inactive)

O=C(O)[C@@H]1C[C@@H]2C(=O)N3CCC[C@H]3C(=O)N2[C@@H]1c1ccc(O)cc1
composite z-score [1]: 0.543 (inactive)
composite z-score [2]: 0.906
z-score [3]: -1.37
z-score [4]: 1.66 (inactive)
z-score [5]: 0.959 (inactive)
z-score [6]: 1.08 (inactive)

CN(C)CCCCCCNC(=O)[C@@H]1C[C@@H]2C(=O)N3CCC[C@H]3C(=O)N2[C@@H]1c1cccc(OCCO)c1
composite z-score [1]: 2.52 (inactive)
composite z-score [2]: 0.872
z-score [3]: 0.517
z-score [4]: -2.94 (inactive)
z-score [5]: 0.0537 (inactive)
z-score [6]: -0.055 (inactive)

CCN(CC)c1ccc(N2CC=CC34O[C@@H]5/C=C\CCCOC(=O)C5[C@H]3C(=O)N(C(C)CO)[C@@H]4C2=O)cc1 (some centres undefined)
composite z-score [1]: -0.322 (inactive)
composite z-score [2]: 0.213
z-score [3]: 0.226
z-score [4]: -5.97 (inactive)
z-score [5]: 0.296 (inactive)
z-score [6]: 0.804 (inactive)

[N-]=[N+]=Nc1ccccc1C[C@@]1(C(=O)N2CCOCC2)N=C(c2ccc(OCCCO)cc2)O[C@@H]1c1ccccc1
composite z-score [1]: 0.111 (inactive)
composite z-score [2]: 0.765
z-score [3]: -2.32
z-score [4]: -5.84 (inactive)
z-score [5]: -1.05 (inactive)
z-score [6]: -1.34 (inactive)

Cc1ccccc1C(O)C1C=CC2C(=O)NC(=O)C2N1Nc1ccccn1 (centres undefined)
composite z-score [1]: 0.132 (inactive)
composite z-score [2]: 0.11
z-score [3]: -0.461
z-score [4]: -1.11 (inactive)
z-score [5]: -0.0651 (inactive)
z-score [6]: -0.681 (inactive)

COc1cc2c(cc1O)C(C1CC1)N(C)CC2 (centres undefined)
composite z-score [1]: -0.198 (inactive)
composite z-score [2]: 0.598
z-score [3]: -0.871
z-score [4]: -4.09 (inactive)
z-score [5]: 0.2 (inactive)
z-score [6]: 0.406 (inactive)

CCCN1C(=O)[C@@]2(Cc3ccccc31)N=C(c1ccc(OCCCO)cc1)O[C@H]2c1ccccc1
composite z-score [1]: 0.468 (inactive)
composite z-score [2]: 0.828
z-score [3]: -1.65
z-score [4]: -6.04 (inactive)
z-score [5]: -0.0494 (inactive)
z-score [6]: 0.365 (inactive)

COC(=O)[C@@]1(Cc2ccc(OC)cc2)[C@H]2c3cc(C(=O)N(C)C)n(Cc4ccc(C)o4)c3C[C@H]2CN1C(=O)c1ccccc1
composite z-score [1]: 0.223 (inactive)
composite z-score [2]: 0.0805
z-score [3]: -0.952
z-score [4]: -4.5 (inactive)
z-score [5]: 0.046 (inactive)
z-score [6]: 0.304 (inactive)

CO[C@H]1O[C@H](CO)[C@@H](OC(=O)CCc2ccccc2)[C@@H]2OC(=O)[C@@H](Cc3ccccc3)C/C=C/C[C@H](Cc3ccccc3)C(=O)O[C@@H]12
composite z-score [1]: -0.315 (inactive)
composite z-score [2]: 0.506
z-score [3]: -0.655
z-score [4]: -3.06 (inactive)
z-score [5]: -0.682 (inactive)
z-score [6]: -0.379 (inactive)

CC#CCO[Si](C#Cc1ccccc1)(C(C)C)C(C)C
composite z-score [1]: 0.0308 (inactive)
composite z-score [2]: -0.654
z-score [3]: -0.916
z-score [4]: -1.19 (inactive)
z-score [5]: 0.988 (inactive)
z-score [6]: 0.598 (inactive)

CC1=C2[C@@H](CCc3ccccc3)OB(O)C[C@@H]2[C@@H]2C(=O)N(C)C(=O)[C@@H]2C1
composite z-score [1]: 0.796 (inactive)
composite z-score [2]: 0.472
z-score [3]: 0.278
z-score [4]: -5.07 (inactive)
z-score [5]: 0.0183 (inactive)
z-score [6]: 0.0905 (inactive)

COC(=O)[C@@]1(Cc2ccc(OC)cc2)[C@H]2c3cc(C(=O)N4CCCC4)n(CCc4c[nH]c5ccc(OC)cc45)c3C[C@H]2CN1C(=O)c1ccccc1
composite z-score [1]: 0.203 (inactive)
composite z-score [2]: 0.0718
z-score [3]: -1.71
z-score [4]: -2.82 (inactive)
z-score [5]: 0.513 (inactive)
z-score [6]: 0.399 (inactive)

CCCC1(C(=O)OC)C=C2C(=C(C)C(=O)C2C)CN1 (centres undefined)
composite z-score [1]: -1.06 (inactive)
composite z-score [2]: -0.527
z-score [3]: 0.43
z-score [4]: -4.88 (inactive)
z-score [5]: 0.779 (inactive)
z-score [6]: 0.909 (inactive)

C=CCN1C(=O)[C@]2(CCS(=O)(=O)c3ccccc3)N=C(c3ccc(OCCCO)cc3)O[C@@H]2c2ccccc21
composite z-score [1]: 0.0088 (inactive)
composite z-score [2]: 0.804
z-score [3]: -2.33
z-score [4]: -2.55 (inactive)
z-score [5]: -0.419 (inactive)
z-score [6]: -0.216 (inactive)

CC(C)[Si]1(C(C)C)OCc2cc(C3CC3)nc(-c3ccc(Oc4ccccc4)cc3)c21
composite z-score [1]: -0.495 (inactive)
composite z-score [2]: -0.603
z-score [3]: -1.39
z-score [4]: -2.85 (inactive)
z-score [5]: -0.48 (inactive)
z-score [6]: -0.358 (inactive)
